{"source": "PubChem BioAssay AID1974", "about": "(The Scripps Research Institute Molecular Screening Center, 2009)", "note": "The campaign covered roughly 300,000 compounds. About 3,200 (1.1%) were called active. The sample holds actives, similar compounds and a random draw of the others, so the mix is not that of the screen. A number with no mark means an inactive call.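 Rule for the calls: active = inhibition above the campaign mean inhibition plus 3 SD (cut at about 35% in these data); inactive = the rest.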"}
{"target": "Glutathione S-transferase omega-1 (Homo sapiens) (UniProt P78417)", "sequence (P78417 whole entry, looked up)": "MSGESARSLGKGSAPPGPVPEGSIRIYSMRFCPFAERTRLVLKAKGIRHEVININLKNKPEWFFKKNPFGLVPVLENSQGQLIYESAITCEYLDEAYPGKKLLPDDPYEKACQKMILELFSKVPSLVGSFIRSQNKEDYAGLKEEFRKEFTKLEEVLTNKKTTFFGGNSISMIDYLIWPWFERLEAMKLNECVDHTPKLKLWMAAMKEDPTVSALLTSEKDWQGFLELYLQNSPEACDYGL", "test": "human GSTO1 enzyme inhibition – biochemical, fluorescence polarization, counter-screen for RBBP9 inhibitor project, primary screen (AID 1974);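 note: 0% = GSTO1-1 with DMSO and 100% = wells lacking GSTO1-1 enzyme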", "conditions": "recombinant GSTO1, activity-based probe fluorescence polarization; at 5.96 µM; stronger effect = higher value"}
{"compound": "CCCCC1=CC2=CC(=O)C(C)(OC(=O)CC)C(=O)C2=CN1CCCOC(C)C", "note": "(centres undefined)", "inhibition": "19.3%"}
{"compound": "COc1ccc(C(=O)OCC(=O)c2ccc(Cl)s2)c(OC)c1OC", "inhibition": "2.69%"}
{"compound": "CC(C)N(Cc1ccccc1)C(=O)COC(=O)c1ccccc1SCC(=O)N1CCCC1", "inhibition": "8.57%"}
{"compound": "O=C(OCc1nnc(-c2ccccc2)o1)c1cc(=O)[nH]c2ccccc12", "inhibition": "8.64%"}
{"compound": "CNC(C)C#Cc1ccc2sc3cc(OC)c(OC)cc3c(=O)c2c1", "note": "(centres undefined)", "inhibition": "0.59%"}
{"compound": "O=C(N/N=C/c1c(Cl)[nH]c2ccccc12)c1sc2ccccc2c1Cl", "inhibition": "-18.9%"}
{"compound": "CC(=O)c1ccc(-c2ccc(Cn3c(C)nc4cc(N)c(C)nc43)cc2)cc1", "inhibition": "4.41%"}
{"compound": "O=C(NCCCc1ccccc1)C1CCC(=O)N(CCc2ccc(Cl)cc2)C1", "note": "(centres undefined)", "inhibition": "-1.06%"}
{"compound": "Fc1cccc(Cl)c1CSc1ccc(-c2ccco2)nn1", "inhibition": "3.45%"}
{"compound": "Cc1[nH][nH]c(=O)c1C(c1ccc2c(c1)OCO2)c1c(C)[nH][nH]c1=O", "inhibition": "17.4%"}
{"compound": "CN(C)[C@@H]1C(=O)C(C(N)=O)=C(O)[C@@]2(O)C(=O)C3=C(O)c4c(O)ccc(Cl)c4[C@@H](O)[C@H]3C[C@@H]12", "inhibition": "69.1% (active)"}
{"compound": "O=S(=O)(O)Oc1c[nH]c2ccccc12", "inhibition": "62.3% (active)"}
{"compound": "Cc1noc(C)c1C(=O)N1CCOCC1", "inhibition": "-8.26%"}
{"compound": "CCc1nnc(NC(=O)CSc2nc3c(c(=O)n2-c2ccccc2OC)SCC3)s1", "inhibition": "35.6% (active)"}
{"compound": "CCOc1ccc(/C=C/C(=O)OCC(=O)c2ccccc2OC)cc1OC", "inhibition": "-2.58%"}
{"compound": "O=C(CCn1c(SCC(=O)c2ccccc2)nc2ccccc2c1=O)NCc1ccc(F)cc1", "inhibition": "62.5% (active)"}
{"compound": "CCN(CCCNC(=O)CCn1c(=O)[nH]c2ccsc2c1=O)c1ccccc1", "inhibition": "0.71%"}
{"compound": "Cc1ccc(C(=O)OCC(=O)N2CC(C)CC(C)C2)cc1S(=O)(=O)N1CCCCC1", "note": "(centres undefined)", "inhibition": "1.6%"}
{"compound": "Cn1ccsc1=NC(=O)c1cc(S(=O)(=O)N2CCOCC2)ccc1Cl", "inhibition": "-4.31%"}
{"compound": "O=C(Nc1ccc(S(=O)(=O)Nc2nccs2)cc1)c1cc(-c2ccncc2)nc2ccccc12", "inhibition": "44.3% (active)"}
{"compound": "O=C(OCC1OC(Oc2ccc(O)cc2)C(O)C(O)C1O)c1ccccc1", "note": "(centres undefined)", "inhibition": "-6.08%"}
{"compound": "CC1C(=O)Nc2ccccc2N1C(=O)c1c(F)cccc1F", "note": "(centres undefined)", "inhibition": "4.45%"}
{"compound": "O=C(Nc1ccc(S(=O)(=O)Nc2nccs2)cc1)c1cc(=O)[nH]c2ccccc12", "inhibition": "-5.17%"}
{"compound": "O=C(CN1C(=O)c2ccccc2C1=O)NCc1ccc(C(=O)O)cc1", "inhibition": "3.69%"}
{"compound": "CCN1C(=O)[C@@H]2[C@@H](c3ccc(-c4ccccc4)cc3)N3CCCC[C@@]3(C(=O)OC)[C@@H]2C1=O", "inhibition": "-2.94%"}
{"compound": "COC(=O)c1cccc(NC(=O)CN2CCC(NC(=O)c3cc(OC)c(OC)c(OC)c3)CC2)c1", "inhibition": "48.5% (active)"}
{"compound": "CCc1cccc(NC(=O)CCC(=O)O)c1", "inhibition": "1.54%"}
{"compound": "CN(C)CCN(C(=O)CN1C(=O)c2ccccc2C1=O)c1nc2cc3c(cc2s1)OCCO3", "inhibition": "1.93%"}
{"compound": "CCCS(=O)(=O)Nc1c(C(=O)O)[nH]c2ccccc12", "inhibition": "0.73%"}
{"compound": "OCC[C@H]1C[C@H](O)[C@@H](O)[C@]2(CCCCO2)O1", "inhibition": "3.4%"}
{"compound": "COCC(C)OC(=O)c1c(N)n(CCCN2CCOCC2)c2nc3ccccc3nc12", "note": "(centres undefined)", "inhibition": "11.9%"}
{"compound": "CCOc1ccc(C(C)=O)cc1COC(=O)CN1C(=O)NC2(CCCC2)C1=O", "inhibition": "10.1%"}
{"compound": "C/C(=N/Nc1ccc(Cl)cc1)c1cnnc(-c2ccccc2)n1", "inhibition": "-2.69%"}
{"compound": "COc1ccc(-c2csc3ncnc(N4CCN(S(=O)(=O)c5cccc(F)c5)CC4)c23)cc1", "inhibition": "-26.4%"}
{"compound": "OCc1ccc(-c2ccccc2)c(-c2ccccc2)c1", "inhibition": "0.95%"}
{"compound": "CCC(C)(C)NC(=O)C1c2ccccc2Oc2ccccc21", "inhibition": "3.61%"}
{"compound": "Oc1ccc(N=Nc2nccs2)c(O)c1", "inhibition": "36.6% (active)"}
{"compound": "Cc1c(C)n2c(SCC(=O)NC3CCCC3)nnc2[nH]c1=O", "inhibition": "3.72%"}
{"compound": "Cc1ccc(C(=O)N/N=C/c2sc(=O)n(Cc3cccc(C(=O)O)c3)c2Cl)cc1", "inhibition": "40.4% (active)"}
{"compound": "CSc1nc2ccccc2c(=O)n1Cc1ccc(F)cc1", "inhibition": "-7.17%"}
{"compound": "CC(C)N(C(=O)c1ccc(-c2ccccc2F)cc1)C(C)C", "inhibition": "0.63%"}
{"compound": "O=[N+]([O-])c1ccc(S(=O)(=O)Nc2cccc(-c3ccc(N4CCCC4)nn3)c2)cc1", "inhibition": "-8.25%"}
{"compound": "COc1ccc(N(C(=O)c2cccnc2)S(=O)(=O)c2ccc3c(c2)n(C)c(=O)n3C)cc1", "inhibition": "9.41%"}
{"compound": "Nc1ccc2nc3c(=O)[nH]c(=S)[nH]c3nc2c1", "inhibition": "53.3% (active)"}
